TLR4 MyD88 comp – inhibitors of TLR4-MyD88 association in cells, primary screen, cell-based, HeLa CL3-4, BLA complementation, FRET ratio; inhibition, % at 8.4 µM; 200,000 compounds, 0.18% hits; Toll-like receptor 4 (Homo sapiens) + Myeloid differentiation primary response protein …; HeLa CL3-4 TLR4/MyD88 BLA complementation; in the data active = inhibition above about 25%;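 also: 0% = vehicle and 100% = reference inhibitor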
NOD2-RIPK2 inh – NOD2-RIPK2 binding disruptors in cells, primary screen, fluorescence, CHO cells, BLA complementation. 360,000 compounds, 0.38% hits. CCF4 ratio. inhibition, % at 4.98 µM; in the data active = inhibition above about 21%;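 also: 0% = vehicle only and 100% = reference blocker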
ABHD5 PLIN5 PPI – ABHD5-PLIN5 interaction inhibitors, primary screen, cell lysate, split luciferase complementation, luminescence | Perilipin-5 (Homo sapiens) + 1-acylglycerol-3-phosphate O-acyltransferase ABHD5 (Homo … | Split G. princeps luciferase complementation, 4 h | inhibition, % at 4 µM | 360,000 compounds, 0.78% hits | AID 602281, 2012;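 active = inhibition above the mean inhibition across every tested compound plus 3 SD, cut at about 22% in these data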;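 also: 0% = DMSO only wells and the 100% control is not disclosed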
TLR9-MyD88 block – inhibitors of TLR9-MyD88 association in cells, primary screen, cell-based, CHO, BLA complementation, fluorescence; CCF4 FRET ratio; inhibition, % at 4.98 µM; 340,000 compounds, 0.21% hits; AID 504734, 2011;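 active = inhibition above the mean over all tested compounds plus 3 SD, cut at about 21% in these data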;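 also: 0% = DMSO only wells and 100% = clavulanate BLA inhibitor control wells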
m5-HT2A agonist – mouse Htr2a agonists via beta-arrestin recruitment, primary screen, cell-based, luminescence. 5-hydroxytryptamine receptor 2A (Mus musculus), P35363. 360,000 compounds, 0.66% hits. activation, % at 7.6 µM. CHO-K1 mHTR2A beta-arrestin complementation; percent of 30 µM serotonin response;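 active = activation above a run cutoff, the mean activation of all tested compounds plus 3 SD, cut at about 14% in these data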;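 also: 0% = plate median of compound wells and 100% = 30 µM serotonin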
CRFR2-BP antag – antagonists of CRF-BP/CRF-R2 complex, primary screen, cell-based, HEK293, calcium dye fluorescence, uHTS; CRF-induced calcium fluorescence; inhibition, % at 11.8 µM; 350,000 compounds, 0.59% hits; AID 588475, 2011;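 active = inhibition of the ligand-induced calcium signal above about 50% at the single tested concentration, limit read from the data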
MOR ag counter – OPRM1 agonists via beta-arrestin recruitment, confirmation, counter-screen for mouse HTR2A agonist project, cell-based, luminescence, single concentration | shares compounds with m5-HT2A agonist | U2OS OPRM1 beta-arrestin PathHunter; DMSO 0%, DAMGO 9.3 µM 100% | activation, % at 9.3 µM | 2,300 compounds, 5.3% hits | AID 624380, 2012;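 active = mean activation above the mean of DMSO-only wells plus 3 SD, cut at about 0.5% in these data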
Target sequence (P35372 whole entry, looked up): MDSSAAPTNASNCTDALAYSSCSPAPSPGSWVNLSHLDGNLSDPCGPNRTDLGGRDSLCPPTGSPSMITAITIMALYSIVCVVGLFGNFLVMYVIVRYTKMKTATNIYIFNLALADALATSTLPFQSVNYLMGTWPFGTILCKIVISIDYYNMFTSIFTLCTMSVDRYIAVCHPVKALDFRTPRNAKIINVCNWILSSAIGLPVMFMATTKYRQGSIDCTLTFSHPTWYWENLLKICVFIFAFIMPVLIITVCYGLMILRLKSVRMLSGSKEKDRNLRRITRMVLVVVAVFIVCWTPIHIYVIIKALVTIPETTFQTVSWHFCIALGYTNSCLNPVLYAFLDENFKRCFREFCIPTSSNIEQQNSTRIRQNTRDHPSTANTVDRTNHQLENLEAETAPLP
m5-HT2A ag conf – mouse HTR2A agonists, beta-arrestin recruitment, confirmation, cell-based, luminescence, CHO-K1 PathHunter, triplicate; shares compounds with m5-HT2A agonist; DMSO 0%, 30 µM serotonin 100%; activation, % at 7.6 µM; 2,300 compounds, 19% hits; AID 624381, 2012;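 active = mean activation across triplicates above the hit threshold derived in the original primary screen, cut at about 15% in these data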
* hit, by the source's call; . = no result given. In the library only some 2.4% were active in any assay of this set; here they are far more common.

SMILES	TLR4 MyD88 comp	NOD2-RIPK2 inh	ABHD5 PLIN5 PPI	TLR9-MyD88 block	m5-HT2A agonist	CRFR2-BP antag	MOR ag counter	m5-HT2A ag conf
Cc1nc2ncnn2c(C)c1CCC(=O)NCCc1ccccc1	3	-3	-3	-7	4	4	.	.
COc1ccc(-c2cc(C)no2)cc1S(=O)(=O)NCCCN1CCN(c2ccccc2)CC1	.	1	2	-2	17*	0	0	26*
O=C(CCN1N=C(c2ccccc2)CCC1=O)NC1CCCC1	.	-8	1	-1	19*	1	-1	-3
O=C(NCc1cccc(C(F)(F)F)c1)C1C(=O)Nc2ccccc2C(=O)N1Cc1ccccc1 (stereo not given)	.	-8	3	.	-1	.	.	.
c1csc(C(c2nnnn2C2CCCCC2)N2CCN(c3nc4ccccc4s3)CC2)c1 (stereo not given)	18	8	-8	0	15*	-22	-1	8
C=CCOC(=O)Nc1nc(CCNC(=O)OC(C)(C)C)c(C(=O)O)s1	.	-10	11	.	5	.	.	.
O=C(NCc1ccc(F)cc1)c1cc(C2CCCCN2C(=O)c2ccccc2)on1 (stereo not given)	.	-9	-7	.	-7	.	.	.
CCOc1cccc(/C=N/Nc2ccc(S(=O)(=O)N(CC)CC)cn2)c1O	3	-6	-1	-7	-3	20	.	.
COC(=O)c1c(-c2ccsc2)sc2ccc(-c3cc(OC)c(OC)c(OC)c3)cc12	.	-11	-4	-7	1	27	.	.
N#Cc1c(/N=C/c2ccco2)sc2c1CCCCC2	-5	-9	-10	0	14*	21	0	21*
CCc1noc(C)c1C(=O)Nc1nc(-c2ccccc2)c(C(C)=O)s1	.	8	-1	-1	35*	-23	-1	9
COCCNC(=S)N(CCc1c(C)[nH]c2ccc(F)cc12)Cc1ccco1	.	-2	-4	1	28*	3	0	-3
N#CC(=Nc1cccc(F)c1)C1=C(O)c2ccccc2C1=O	.	-10	-1	.	-4	.	.	.
C[C@@H]1CN([C@@H](C)CO)S(=O)(=O)c2ccc(-c3ccccc3)cc2O[C@@H]1CN(C)Cc1ccccc1C(=O)O	.	-11	5	5	19*	9	-1	-1
CN=C(c1ccc(C)cc1)n1c(=S)nc(-c2ccc(C)cc2)n(C)c1=S	-5	-13	-5	-9	15*	-18	0	-5
Cc1ccccc1-n1ccnc1SCC(=O)O	-13	-1	-3	-9	17*	-8	-1	-5
CON=C(C(=O)NC1C(=O)N2C(C(=O)O)=C(CSc3nc(=O)c(=O)[nH]n3C)CSC12)c1csc(N)n1 (stereo not given)	.	2	2	-3	4	7	.	.
Oc1c(C(c2ccccn2)N2CCCCC2)cc(Cl)c2cccnc12 (stereo not given)	-13	0	0	4	22*	0	-1	-18
Cc1ccccc1CN1C(=O)c2ccccc2C1c1nnnn1-c1ccc2c(c1)OCCO2 (stereo not given)	.	5	2	.	-5	.	.	.
O=C(c1cccs1)N1CCN(Cc2ccccc2)CC1	-13	3	5	1	28*	25	0	93*

Screening data from PubChem BioAssay.
